Bioassay records deposited in PubChem by National Center for Advancing Translational Sciences (NCATS).
Shown are actives, neighbours in structure and some others; about 0.62% of the full set was active somewhere.
gsp antag = qHTS for Antagonists of gsp, the Etiologic Mutation Responsible for Fibrous Dysplasia/McCune-Albright Syndrome: qHTS; gsp-mutant cells, cAMP HTRF, 30 min; Potency, µM (highest dose often 76.9 µM), for the others: at the top dose activity change, negative = inhibition, usual class: inhibitors; actives 0.4% (n = 340,000); AID 624288, 2012; calls by dose curve; cell line not stated here;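 note: intracellular cAMP measured with PDE inhibitor Ro 20-1724 present during compound exposure; % is set by controls: 0 for no effect and ±100 for the full control effect; nearly all actives have a fitted effect of over 65% in size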
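G418-selected cells were plated in DMEM/10% FBS for 16-24 h at 37C, then treated with compounds plus the PDE inhibitor […] (300 uM solution added) for 30 min at 37C. Intracellular cAMP was measured by HTRF after 30 min lysis at room temperature.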
S-ASM inh = Inhibitors of Secretory Acid Sphingomyelinase (S-ASM): qHTS | Sphingomyelin phosphodiesterase (Homo sapiens), P17405 | placental ASM, HMU-PC fluorogenic substrate, 60 min | Potency, µM (doses to about 57.5 µM), inactives show at the highest dose activity change, negative = inhibition, actives largely listed as inhibitors | actives 0.006% (n = 340,000) | AID 504937, 2011; active = well fitted inhibition curve with a large enough effect; inconclusive = small, poorly fitted or top-dose-only effect; inactive = no such curve, though single readings can be large or run the other way
Target sequence (P17405 47-631 limits assumed): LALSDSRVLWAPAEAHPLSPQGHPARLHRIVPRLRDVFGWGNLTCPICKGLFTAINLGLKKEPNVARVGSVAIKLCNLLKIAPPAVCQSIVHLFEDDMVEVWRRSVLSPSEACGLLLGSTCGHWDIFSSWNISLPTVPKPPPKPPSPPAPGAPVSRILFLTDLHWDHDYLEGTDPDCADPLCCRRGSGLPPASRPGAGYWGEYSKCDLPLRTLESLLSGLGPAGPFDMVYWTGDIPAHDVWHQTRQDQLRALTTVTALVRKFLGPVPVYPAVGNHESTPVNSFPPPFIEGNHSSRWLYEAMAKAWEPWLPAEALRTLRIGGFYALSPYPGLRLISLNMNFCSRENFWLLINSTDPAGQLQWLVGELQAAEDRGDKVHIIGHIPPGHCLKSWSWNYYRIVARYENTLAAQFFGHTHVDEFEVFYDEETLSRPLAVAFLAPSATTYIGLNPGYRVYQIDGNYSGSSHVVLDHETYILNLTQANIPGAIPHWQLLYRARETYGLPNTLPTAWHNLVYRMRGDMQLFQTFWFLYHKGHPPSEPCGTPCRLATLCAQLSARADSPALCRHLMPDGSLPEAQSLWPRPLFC
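Human placenta-derived ASM preincubated with compound 10 min at room temperature, then reacted with 9 uM (final) fluorogenic HMU-PC substrate for 60 min at 37 C. Stop solution raises pH to 10; fluorescence read at Ex 386/Em 447 nm.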
BCR signal inh = qHTS Assay to Find Inhibitors of Chronic Active B-Cell Receptor Signaling | ABC-DLBCL IkBa-CBG/CBR reporter, luminescence ratio, 4 h | Potency, µM (top dose mostly 46.1 µM), for inactives: at the highest dose activity change, negative = inhibition, actives largely listed as inhibitors | actives 0.05% (n = 340,000) | AID 493014, 2011; active = well fitted inhibition curve with a large enough effect in the signal ratio, with a control signal flat, not every such curve was filed as active; inconclusive = small, poorly fitted or top-dose-only effect, or effect the other way, or a change in a side signal; the % refers to the signal ratio;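 note: plate controls were basal doxycycline-induced cells for no effect and cells given 10 µM MG132 for full effect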
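Cell line TMD8 (human ABC DLBCL), stably expressing tet-inducible CBG68-IkBa fusion and CBR; IMDM/0.5% FBS; cpd up to 46 uM; dox induction, 4 h, 37C/5% CO2; dual luminescence; green/red ratio; MG132 control.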
MBNL1 CUG block = qHTS Assay for Inhibitors of MBNL1-poly(CUG) RNA binding; Muscleblind-like protein 1 (Homo sapiens), Q9NR56; TR-FRET MBNL1-His/biotin-(CUG)12 binding, 665/545 ratio; Potency, µM (series often up to 57.5 µM), for inactives: at the top dose activity change, negative = inhibition, hits mostly inhibitors; actives 0.036% (n = 280,000); active = well fitted inhibition curve with a large enough effect in the signal ratio, with a control signal flat, not every such curve was filed as active; inconclusive = small, poorly fitted or top-dose-only effect, or effect the other way, or a change in a side signal; inactive = no such curve, though single readings can be large or run the other way; the % refers to the signal ratio; note: % is set by controls: 0 for no effect and ±100 for the full control effect
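TR-FRET readout: Ex 340 nm, 665/545 nm emission ratio, normalized to buffer-only (basal) and MBNL1-(CUG)12 controls. Complex of MBNL1-His with Biotin-(CUG)12, compounds 92 nM–58 uM, incubated 60 min at room temperature.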
gsp agonist = qHTS for Agonist of gsp, the Etiologic Mutation Responsible for Fibrous Dysplasia/McCune-Albright Syndrome: qHTS; gsp mutant cells, cAMP HTRF, 30 min; Potency, µM (series often up to 76.9 µM), for the others: at the highest dose activation (cAMP increase), usual class: activators; actives 0.13% (n = 340,000); AID 624287, 2012; active = well fitted activation curve with a large enough effect; inconclusive = small, poorly fitted or top-dose-only effect, or another doubt; inactive = no such curve, though single readings can be large or run the other way; cell line not stated here;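 note: phosphodiesterase inhibitor Ro 20-1724 added with compounds to block cAMP breakdown; nearly all actives have a fitted effect of over 60% in size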
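Cells in DMEM/10% FBS with G418 were pretreated with compounds in DMSO plus […] (300 uM stock) for 30 min at 37C. cAMP was measured by HTRF (cAMP-d2 plus anti-cAMP antibody-K) after 30 min at room temperature.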
The depositor's hits bear a star; i = inactive; ? = inconclusive; . = no result shown; [ ] = dose if it differs, or a comment. Potency is the fitted concentration of half-maximal effect.

SMILES | gsp antag | S-ASM inh | BCR signal inh | MBNL1 CUG block | gsp agonist
Cc1cc(OCC(=O)Nc2ccc3oc(-c4ccncc4)nc3c2)ccc1Cl | 50µM* | 7% | . | -6% | 3%
C[C@H](CO)N1C[C@H](C)[C@@H](CN(C)Cc2ccc(Cl)c(Cl)c2)Oc2c(NS(=O)(=O)c3cccs3)cccc2C1=O | -20% | -7% | ? | . | .
Cn1c(=O)c2[nH]c(COc3ccccc3)nc2n(C)c1=O | 3% | 12% | . | . | 3.2µM*
COc1ccc(NS(=O)(=O)c2ccc3ccccc3c2)c2ncccc12 | -6% | 0% | 3.2µM* | 0% | 29%
COc1ccc(OCc2cc(/C=N\NC(=O)c3ccccc3)ccc2OC)cc1 | 4% | -7% | ? | 0% | ?
O=C(NCCc1ccc(Cl)cc1)c1ccc(CS(=O)(=O)Cc2ccccc2F)o1 | . | . | -26% | . | .
COc1ccc(C2=Nn3c(nnc3-c3ccccc3F)SC2)cc1OC1CCOC1 (stereo not given) | . | 4% | -1% | . | .
CCc1nnc(NC(=O)CSc2nnc3nc(C)cc(C)n23)s1 | 16% | 5% | 0% | -3% | ?
COc1ccc(Nc2nc(NCCO)nc(N3CCCC3)n2)cc1 | . | 1% | . | . | .
O=C(Nc1cccc(F)c1)Nc1ccc2c(c1)OCO2 | -2% | -3% | ? | 1% | 9%
O=C(CN1C(=O)CSc2ccc(S(=O)(=O)N3CCOCC3)cc21)N1CCCCC1 | 1% | -2% | -6% | -7% | ?
COc1cc(CN2CCN(c3cccc(C)c3C)CC2)cc(Br)c1O | -5% | -2% | 2% | -17% | 9%
Cc1ccc(S(=O)(=O)Nc2cccc(C(=O)N3CCC(C(N)=O)CC3)c2)cc1 | 13% | 1% | -1% | . | 1%
COc1ccc(C(=O)NCC(=O)OCC(=O)NC(=O)c2ccc(C(C)(C)C)cc2)cc1OC | 50µM* | -7% | -4% | . | 0%
COc1cccc(N2CCN(C(=O)c3ccc(CS(=O)Cc4ccccc4Cl)o3)CC2)c1 (stereo not given) | -15% | 1% | -1% | 3% | -68%
Cc1ccc(CSc2nnc(-c3ccc4c(c3)OCO4)o2)cc1 | -5% | 2% | 18% | 0% | 6%
CC(=O)c1nc(N2C(=O)CC(Cc3ccccc3)C2=O)sc1C (stereo not given) | 10% | 8% | 5% | ? | 16µM*
CN(C)c1ccc(/C(=N\O)C(F)(F)F)cc1 | 40µM* | -2% | 1% | 1% | -19%
O=C(CNC(=O)c1ccccc1)OCc1cc(=O)n2cc(Br)ccc2n1 | 8% | -2% | 11% | ? | 5.6µM*
COc1ccccc1NC(=O)COC(=O)c1c(C)nn(-c2ccccc2)c1C | 32µM* | -1% | -7% | . | 0%
Cc1ccc(C(=O)Nc2ccc3c(c2)C(=O)N(C)C3=O)c(C)c1 | 8% | 65% | -6% | 9% | 35µM*
CC1Sc2ccc(S(=O)(=O)N3CCC(C(=O)NCCc4ccccc4)CC3)cc2NC1=O (stereo not given) | ? | -2% | 8% | 2% | -10%
Cc1cc(=O)n2nc(N3CCCC3C(=O)Nc3ccccc3C)sc2n1 (stereo not given) | 4% | 6% | 4% | -3% | 13µM*
COc1ccc(-c2cc3nc4n(c(=O)c3s2)CCC4)cc1 | 5% | -3% | -21% | ? | 16µM*
CCCc1nnc2n1N=C(c1ccc(OC)c(OC)c1)CS2 | 9% | 4% | 13µM* | ? | 3%
SMILES | gsp antag | S-ASM inh | BCR signal inh | MBNL1 CUG block | gsp agonist
COc1ccccc1N(CC(O)CN1CCC(C)CC1)S(=O)(=O)c1ccccc1 (stereo not given) | 10% | 1% | -1% | 0% | -5%
CCOc1ccc(C2=Nn3c(nnc3-c3ccc(OC)cc3)SC2)cc1 | 0% | -19% | 13µM* | -7% | -9%
CSc1nsc(SCC(=O)NCc2ccc(C)cc2)n1 | 1% | 5% | 4% | 6% | -24%[15.4 µM]
Cc1ccc(OCC(=O)NNC(=O)C2CCN(c3ncnc4sc(C)c(C)c34)CC2)cc1 | -25% | -3% | 0% | . | 38%[15.4 µM]
COc1ccc(N(CC(=O)N/N=C/c2cc(OC)ccc2OC)S(=O)(=O)c2ccccc2)cc1 | -12% | 191% | -4% | 1% | -2%
Cc1ccc(S(=O)(=O)N2CCOCC2)cc1NC(=O)COc1ccc(C(=O)c2ccccc2)cc1 | 25µM* | -4% | -12% | . | 7.9µM*
Cc1ccc(/C=C/C(=O)c2nc3ccccc3[nH]2)cc1 | 6% | 5% | 13µM* | 6% | 23%
Cn1c(=O)c2c(nc(CCC3CCCC3)n2C)n(C)c1=O | 23% | 0% | . | . | 11µM*
Cc1ccc(S(=O)(=O)N2C(=O)[C@@H]3Cc4ccccc4CN3C2=O)cc1 | 6% | 0% | 2% | -1% | -65%
Cc1cccnc1NC(=O)CN1C(=O)c2ccccc2S1(=O)=O | 4% | 1% | -1% | . | 9%[15.4 µM]
Cc1cccc(C[C@H](C(=O)O)N2C(=O)c3ccc(C(=O)O)cc3C2=O)c1 | . | . | -9% | . | .
N#CC1=C(N)SC(N)=C(C#N)C1c1cccc(Oc2ccccc2)c1 | 28µM* | -9% | ? | 13% | 25%
COc1ccc(CC(CC(=O)O)C(=O)Nc2ccc(Cl)c(Cl)c2)cc1 (stereo not given) | 18µM* | -3% | 8% | -2% | 4%
CCCOc1ccc(/C=N/Nc2ccc(C(=O)O)cc2)c(OCCC)c1 | 10µM* | 264% | ? | 1% | -14%[15.4 µM]
COc1cc2c(cc1NC(=O)CSc1nccn1C)oc1ccccc12 | 28µM* | -1% | ? | 0% | 2%
O=C(CSc1ncnc2ccccc12)Nc1cc(S(=O)(=O)N2CCCCC2)ccc1Cl | 25% | 0% | ? | ? | 3.2µM*
COc1ccc(N(CC(=O)N/N=C/c2ccc(OC)cc2OC)S(=O)(=O)c2ccccc2)cc1 | 32µM* | -4% | 4% | -8% | -5%
CCCOc1ccc(C2CC(=O)Nc3cc(OC)c(OC)cc32)cc1 (stereo not given) | -14% | -14% | -25% | -3% | -7%
COc1ccc(-c2nc3ccc(C)cn3c2NCc2ccccc2)cc1SC1CCCCC1 | 35µM* | 131% | ? | . | .
O=C(NN1C(=O)c2ccccc2NC1c1ccc([N+](=O)[O-])o1)c1ccc([N+](=O)[O-])cc1 (stereo not given) | 29% | -1% | -3% | ? | 1.8µM*
COc1ccc(OC)c(/C=C/C(=O)OCC(=O)NCc2cccs2)c1 | -13% | 314% | 0% | . | ?
